According to the supplement of paper PMC11732987, “Enantioselective OTUD7B fragment discovery through chemoproteomics screening and high-throughput optimisation” (Communications Chemistry, 2025):

Tests used:
Experiment in all cases: log2 ratio of Biotin-Ahx-Ub-VS probe labelling (fragment/DMSO); higher = less target engagement (more negative = stronger competition), active = hit call of the paper (q ≤ 0.05, log2 ratio ≤ -1)
Conditions in all cases: compound concentration: 200 uM; treatment time: 3 h
USP34 = USP34 (UniProt Q70CQ2)
USP34, sequence (Q70CQ2 whole entry, the tested form may be a part): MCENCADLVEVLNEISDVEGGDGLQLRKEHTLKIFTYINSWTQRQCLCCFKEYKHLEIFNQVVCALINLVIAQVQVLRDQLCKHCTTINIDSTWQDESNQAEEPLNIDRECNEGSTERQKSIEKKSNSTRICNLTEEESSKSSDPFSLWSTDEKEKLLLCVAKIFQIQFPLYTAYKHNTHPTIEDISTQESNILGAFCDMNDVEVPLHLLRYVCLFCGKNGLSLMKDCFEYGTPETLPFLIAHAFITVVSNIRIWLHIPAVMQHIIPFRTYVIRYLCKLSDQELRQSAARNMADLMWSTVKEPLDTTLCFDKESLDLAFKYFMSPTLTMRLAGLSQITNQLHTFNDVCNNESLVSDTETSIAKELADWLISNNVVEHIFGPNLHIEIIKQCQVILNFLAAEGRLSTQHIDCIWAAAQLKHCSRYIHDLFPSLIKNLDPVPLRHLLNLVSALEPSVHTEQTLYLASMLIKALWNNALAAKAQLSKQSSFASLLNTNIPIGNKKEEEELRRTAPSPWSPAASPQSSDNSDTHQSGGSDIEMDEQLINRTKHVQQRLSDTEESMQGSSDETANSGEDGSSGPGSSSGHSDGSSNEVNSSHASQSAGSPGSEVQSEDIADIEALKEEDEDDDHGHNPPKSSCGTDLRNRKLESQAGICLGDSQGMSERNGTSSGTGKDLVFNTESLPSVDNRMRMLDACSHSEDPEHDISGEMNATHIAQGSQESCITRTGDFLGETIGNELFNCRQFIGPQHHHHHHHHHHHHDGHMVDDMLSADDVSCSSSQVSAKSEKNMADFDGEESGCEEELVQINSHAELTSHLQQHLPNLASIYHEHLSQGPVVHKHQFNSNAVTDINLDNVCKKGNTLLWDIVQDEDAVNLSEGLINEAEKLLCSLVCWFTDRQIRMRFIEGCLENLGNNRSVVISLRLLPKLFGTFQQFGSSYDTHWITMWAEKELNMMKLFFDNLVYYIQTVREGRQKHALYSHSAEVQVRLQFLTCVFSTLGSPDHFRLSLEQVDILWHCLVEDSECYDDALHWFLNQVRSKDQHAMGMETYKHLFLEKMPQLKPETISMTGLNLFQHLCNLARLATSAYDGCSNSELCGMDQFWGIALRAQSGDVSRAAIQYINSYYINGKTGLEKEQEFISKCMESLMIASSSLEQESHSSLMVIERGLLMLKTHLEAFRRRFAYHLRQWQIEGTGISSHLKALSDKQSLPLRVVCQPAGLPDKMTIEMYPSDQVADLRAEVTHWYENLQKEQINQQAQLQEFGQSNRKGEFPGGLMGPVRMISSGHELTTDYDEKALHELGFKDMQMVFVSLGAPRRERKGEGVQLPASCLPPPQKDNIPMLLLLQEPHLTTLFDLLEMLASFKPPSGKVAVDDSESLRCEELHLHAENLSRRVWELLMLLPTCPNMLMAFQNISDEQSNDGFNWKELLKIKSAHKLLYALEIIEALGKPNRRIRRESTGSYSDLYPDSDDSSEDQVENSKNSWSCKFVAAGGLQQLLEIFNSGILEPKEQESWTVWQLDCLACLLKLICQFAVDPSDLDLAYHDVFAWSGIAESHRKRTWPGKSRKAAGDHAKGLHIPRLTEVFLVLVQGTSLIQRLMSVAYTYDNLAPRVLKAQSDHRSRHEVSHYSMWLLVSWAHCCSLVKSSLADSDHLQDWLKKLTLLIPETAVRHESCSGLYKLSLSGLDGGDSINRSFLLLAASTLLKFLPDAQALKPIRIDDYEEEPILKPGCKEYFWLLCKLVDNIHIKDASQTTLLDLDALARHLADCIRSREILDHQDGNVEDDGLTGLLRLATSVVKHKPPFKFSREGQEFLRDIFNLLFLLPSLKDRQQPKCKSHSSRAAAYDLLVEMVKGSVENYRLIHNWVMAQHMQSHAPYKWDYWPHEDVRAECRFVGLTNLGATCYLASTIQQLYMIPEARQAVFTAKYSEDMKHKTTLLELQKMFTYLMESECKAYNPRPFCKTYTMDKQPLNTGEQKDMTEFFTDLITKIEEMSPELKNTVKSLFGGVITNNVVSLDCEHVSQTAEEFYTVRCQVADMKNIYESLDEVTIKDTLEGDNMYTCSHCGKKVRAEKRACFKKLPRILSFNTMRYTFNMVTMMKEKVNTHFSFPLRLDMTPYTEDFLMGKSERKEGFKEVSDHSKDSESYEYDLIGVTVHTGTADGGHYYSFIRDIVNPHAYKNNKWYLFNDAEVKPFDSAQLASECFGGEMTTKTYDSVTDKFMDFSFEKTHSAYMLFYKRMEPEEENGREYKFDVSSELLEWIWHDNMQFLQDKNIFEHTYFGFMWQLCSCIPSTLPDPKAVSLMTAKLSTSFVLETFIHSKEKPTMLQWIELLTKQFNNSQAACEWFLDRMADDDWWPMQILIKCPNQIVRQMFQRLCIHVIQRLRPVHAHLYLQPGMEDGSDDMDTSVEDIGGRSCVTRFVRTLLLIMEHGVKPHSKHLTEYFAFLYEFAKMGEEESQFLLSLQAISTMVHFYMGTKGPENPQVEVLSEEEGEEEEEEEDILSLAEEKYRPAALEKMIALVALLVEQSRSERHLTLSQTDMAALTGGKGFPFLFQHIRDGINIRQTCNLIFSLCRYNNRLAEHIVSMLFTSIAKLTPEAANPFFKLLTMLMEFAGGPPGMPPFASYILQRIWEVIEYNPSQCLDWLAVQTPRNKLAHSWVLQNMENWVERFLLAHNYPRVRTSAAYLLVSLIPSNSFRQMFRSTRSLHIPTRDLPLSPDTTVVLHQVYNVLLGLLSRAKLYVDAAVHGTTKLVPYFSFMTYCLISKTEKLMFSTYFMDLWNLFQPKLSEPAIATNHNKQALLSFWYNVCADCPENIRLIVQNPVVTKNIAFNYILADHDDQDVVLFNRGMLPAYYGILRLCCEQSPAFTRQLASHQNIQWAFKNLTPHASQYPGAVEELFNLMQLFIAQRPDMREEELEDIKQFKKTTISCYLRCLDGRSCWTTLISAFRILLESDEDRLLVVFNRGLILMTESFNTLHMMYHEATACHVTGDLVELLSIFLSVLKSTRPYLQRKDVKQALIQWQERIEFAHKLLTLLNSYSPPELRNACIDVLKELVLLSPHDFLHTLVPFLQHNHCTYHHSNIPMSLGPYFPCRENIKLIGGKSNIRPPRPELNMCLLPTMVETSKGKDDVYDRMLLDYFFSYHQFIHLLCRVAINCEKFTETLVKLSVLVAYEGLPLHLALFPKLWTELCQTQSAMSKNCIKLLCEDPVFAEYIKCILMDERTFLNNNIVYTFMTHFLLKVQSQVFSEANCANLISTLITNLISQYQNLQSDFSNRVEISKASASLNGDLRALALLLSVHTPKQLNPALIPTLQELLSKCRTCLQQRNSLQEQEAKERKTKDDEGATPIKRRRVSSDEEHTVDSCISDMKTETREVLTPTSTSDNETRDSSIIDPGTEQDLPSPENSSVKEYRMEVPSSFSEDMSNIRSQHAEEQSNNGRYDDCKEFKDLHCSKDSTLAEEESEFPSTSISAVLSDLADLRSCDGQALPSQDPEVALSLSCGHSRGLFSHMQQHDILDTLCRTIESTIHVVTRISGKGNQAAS
How it was run: (§1)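 Using Biotin-Ahx-Ub-VS at 0.5 µM final for 1 h, DUBs were labelled in HEK293T lysate (495 µg per sample) that had first been treated in triplicate with fragment at 200 µM or vehicle for 3 h. NeutrAvidin enrichment, LysC and trypsin digestion and diaPASEF LC-MS/MS followed. Spectronaut label-free quantities were global-median-normalised. Values are average log2 fragment/vehicle ratios by unpaired t-test, using proteins with ≥2 unique peptides.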

USP36 = target: T1, USP36 (UniProt Q9P275)
T1 sequence (whole entry): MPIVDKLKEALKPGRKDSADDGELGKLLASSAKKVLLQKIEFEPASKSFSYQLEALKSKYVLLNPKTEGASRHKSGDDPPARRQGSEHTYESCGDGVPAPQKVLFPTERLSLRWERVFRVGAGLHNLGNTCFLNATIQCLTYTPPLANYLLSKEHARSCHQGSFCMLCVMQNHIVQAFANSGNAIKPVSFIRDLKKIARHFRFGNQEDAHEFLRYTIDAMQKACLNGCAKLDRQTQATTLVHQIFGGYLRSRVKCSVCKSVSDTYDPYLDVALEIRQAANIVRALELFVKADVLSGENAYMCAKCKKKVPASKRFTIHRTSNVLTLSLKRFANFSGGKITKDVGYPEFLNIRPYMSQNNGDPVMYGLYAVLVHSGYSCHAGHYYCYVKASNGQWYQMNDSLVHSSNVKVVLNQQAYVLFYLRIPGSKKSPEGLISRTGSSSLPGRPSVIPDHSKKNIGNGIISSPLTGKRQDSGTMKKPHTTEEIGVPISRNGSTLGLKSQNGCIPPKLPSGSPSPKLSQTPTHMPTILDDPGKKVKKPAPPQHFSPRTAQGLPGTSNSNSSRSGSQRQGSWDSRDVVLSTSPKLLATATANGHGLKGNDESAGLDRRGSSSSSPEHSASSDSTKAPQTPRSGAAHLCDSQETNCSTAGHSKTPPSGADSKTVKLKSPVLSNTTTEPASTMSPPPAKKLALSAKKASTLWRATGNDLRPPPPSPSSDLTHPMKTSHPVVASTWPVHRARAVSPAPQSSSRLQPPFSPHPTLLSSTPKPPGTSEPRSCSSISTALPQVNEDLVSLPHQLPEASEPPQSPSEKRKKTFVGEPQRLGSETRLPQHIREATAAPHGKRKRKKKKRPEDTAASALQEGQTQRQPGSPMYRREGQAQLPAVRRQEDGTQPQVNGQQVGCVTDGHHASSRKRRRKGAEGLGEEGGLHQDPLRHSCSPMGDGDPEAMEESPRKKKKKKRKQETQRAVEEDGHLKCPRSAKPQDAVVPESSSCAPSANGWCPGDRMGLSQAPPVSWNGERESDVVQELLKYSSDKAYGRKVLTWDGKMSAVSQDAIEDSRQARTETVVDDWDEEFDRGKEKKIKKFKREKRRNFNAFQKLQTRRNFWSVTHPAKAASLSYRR
How it was run: as §1

USP38 = target: T2, USP38 (UniProt Q8NB14)
T2 sequence (whole entry): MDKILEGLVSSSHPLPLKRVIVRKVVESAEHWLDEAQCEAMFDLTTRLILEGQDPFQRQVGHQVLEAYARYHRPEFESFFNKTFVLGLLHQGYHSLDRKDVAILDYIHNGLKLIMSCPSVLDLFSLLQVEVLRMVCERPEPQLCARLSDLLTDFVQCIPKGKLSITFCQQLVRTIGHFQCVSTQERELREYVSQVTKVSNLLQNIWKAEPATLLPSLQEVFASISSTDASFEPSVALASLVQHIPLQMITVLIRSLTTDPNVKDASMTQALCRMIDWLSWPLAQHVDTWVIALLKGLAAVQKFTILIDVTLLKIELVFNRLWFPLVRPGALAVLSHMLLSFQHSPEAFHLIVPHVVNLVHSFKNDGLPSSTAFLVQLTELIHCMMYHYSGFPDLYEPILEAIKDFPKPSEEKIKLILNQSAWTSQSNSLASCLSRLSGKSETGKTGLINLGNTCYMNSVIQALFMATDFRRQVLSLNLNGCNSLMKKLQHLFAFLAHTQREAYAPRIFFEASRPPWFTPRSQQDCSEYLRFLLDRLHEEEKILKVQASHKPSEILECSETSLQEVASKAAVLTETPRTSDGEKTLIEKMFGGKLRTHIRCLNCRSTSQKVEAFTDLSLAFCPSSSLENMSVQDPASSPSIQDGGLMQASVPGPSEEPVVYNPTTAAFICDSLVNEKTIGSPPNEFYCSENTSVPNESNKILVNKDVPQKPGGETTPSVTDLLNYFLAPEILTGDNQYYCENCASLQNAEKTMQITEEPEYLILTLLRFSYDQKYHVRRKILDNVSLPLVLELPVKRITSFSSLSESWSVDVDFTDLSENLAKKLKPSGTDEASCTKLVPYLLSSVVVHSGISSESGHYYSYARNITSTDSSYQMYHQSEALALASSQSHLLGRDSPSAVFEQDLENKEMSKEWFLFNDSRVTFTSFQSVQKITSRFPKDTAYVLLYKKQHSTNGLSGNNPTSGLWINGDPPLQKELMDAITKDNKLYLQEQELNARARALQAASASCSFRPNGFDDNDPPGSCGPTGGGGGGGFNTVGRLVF
How it was run: as §1

USP39 = target: T3, USP39 (UniProt Q53GS9)
T3 sequence (whole entry): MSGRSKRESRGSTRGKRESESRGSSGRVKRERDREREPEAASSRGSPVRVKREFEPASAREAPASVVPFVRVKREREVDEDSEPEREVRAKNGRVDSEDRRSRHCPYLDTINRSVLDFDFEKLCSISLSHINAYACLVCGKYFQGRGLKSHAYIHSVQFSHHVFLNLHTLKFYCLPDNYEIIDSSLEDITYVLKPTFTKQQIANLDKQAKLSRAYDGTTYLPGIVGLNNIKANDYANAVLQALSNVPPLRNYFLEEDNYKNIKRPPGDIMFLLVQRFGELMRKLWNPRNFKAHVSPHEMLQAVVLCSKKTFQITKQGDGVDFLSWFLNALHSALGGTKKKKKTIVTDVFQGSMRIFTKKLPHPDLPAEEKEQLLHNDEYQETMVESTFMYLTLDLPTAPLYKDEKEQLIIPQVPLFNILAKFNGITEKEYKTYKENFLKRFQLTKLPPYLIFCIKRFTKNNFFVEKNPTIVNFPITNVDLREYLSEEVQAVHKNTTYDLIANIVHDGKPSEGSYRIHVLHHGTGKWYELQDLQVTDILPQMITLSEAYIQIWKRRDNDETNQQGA
How it was run: as §1

USP4 = target: T4, USP4 (UniProt Q13107)
T4 sequence (whole entry): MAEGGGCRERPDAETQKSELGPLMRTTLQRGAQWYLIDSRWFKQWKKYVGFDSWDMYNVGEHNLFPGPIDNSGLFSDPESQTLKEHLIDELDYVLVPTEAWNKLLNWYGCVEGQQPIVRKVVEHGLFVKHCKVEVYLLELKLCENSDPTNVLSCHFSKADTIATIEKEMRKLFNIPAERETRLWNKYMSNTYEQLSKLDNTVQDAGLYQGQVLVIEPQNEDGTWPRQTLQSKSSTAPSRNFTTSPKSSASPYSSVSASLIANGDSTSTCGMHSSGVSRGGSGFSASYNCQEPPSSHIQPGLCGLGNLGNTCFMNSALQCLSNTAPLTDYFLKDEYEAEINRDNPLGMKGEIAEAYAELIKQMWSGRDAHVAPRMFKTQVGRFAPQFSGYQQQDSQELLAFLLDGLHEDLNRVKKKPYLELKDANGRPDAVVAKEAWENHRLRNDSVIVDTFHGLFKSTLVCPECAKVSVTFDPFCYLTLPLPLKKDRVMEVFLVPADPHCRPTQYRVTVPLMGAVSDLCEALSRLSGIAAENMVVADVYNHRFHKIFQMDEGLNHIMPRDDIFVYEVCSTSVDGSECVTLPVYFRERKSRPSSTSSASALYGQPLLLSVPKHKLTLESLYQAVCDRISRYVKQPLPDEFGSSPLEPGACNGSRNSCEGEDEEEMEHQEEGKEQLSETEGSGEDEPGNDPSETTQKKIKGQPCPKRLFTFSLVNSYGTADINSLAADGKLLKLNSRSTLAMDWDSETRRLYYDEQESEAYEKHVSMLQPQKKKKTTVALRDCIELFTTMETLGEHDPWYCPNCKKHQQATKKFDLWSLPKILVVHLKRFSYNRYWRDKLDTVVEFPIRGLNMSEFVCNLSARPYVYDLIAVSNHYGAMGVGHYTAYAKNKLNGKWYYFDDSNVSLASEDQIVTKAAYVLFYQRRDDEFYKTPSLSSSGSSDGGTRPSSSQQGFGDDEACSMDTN
How it was run: as §1

Measured: log2 ratio of Biotin-Ahx-Ub-VS probe labelling

CN1C(=O)c2ccc(NC(=O)CCl)cc2C1=O
inactive: USP34 -0.233 | USP36 0.0568 | USP38 -0.169 | USP39 0.16 | USP4 -0.181
